Compound activity from PubChem BioAssay.
D2 ag-1: D2 dopamine receptor (human) agonism. AID 485358. activation, % at 2 µM. 340,000 tested, 0.53% active. P14416. HEK293 T-REx D2 cells, calcium flux agonist mode;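 active = activation over 3 SD above normal in the single-dose calcium agonist read, cut at about 30% in these data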
Target sequence (P14416 whole entry, looked up): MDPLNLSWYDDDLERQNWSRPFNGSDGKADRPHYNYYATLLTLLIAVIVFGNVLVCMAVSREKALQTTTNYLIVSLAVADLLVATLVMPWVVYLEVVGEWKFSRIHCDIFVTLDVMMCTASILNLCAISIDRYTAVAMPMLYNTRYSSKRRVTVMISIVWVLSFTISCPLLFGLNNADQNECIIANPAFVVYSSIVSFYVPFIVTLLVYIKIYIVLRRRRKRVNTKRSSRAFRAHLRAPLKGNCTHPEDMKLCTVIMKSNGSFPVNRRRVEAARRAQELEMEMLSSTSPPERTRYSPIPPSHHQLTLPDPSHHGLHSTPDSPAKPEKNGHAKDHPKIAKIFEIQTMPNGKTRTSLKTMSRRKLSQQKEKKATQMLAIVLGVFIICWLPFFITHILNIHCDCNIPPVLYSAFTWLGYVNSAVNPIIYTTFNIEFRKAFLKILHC
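HEK293 Trex D2 cells, tetracycline-induced, o/n 30 C 5% CO2; no-wash Ca dye, RT 30–90 min; 10-cycle baseline, 23 nl cpd added, kinetic Ca read 180 s; agonist hits = positive Ca response.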
D2 antag: D2 dopamine receptor (human) antagonism; P14416; HEK293 TREx D2 cells, calcium flux, dopamine EC80; inhibition, % at 10 µM; 340,000 tested, 2% active; in the data active = inhibition above about 30%; inactive = below that, where a call was filed
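Measurement of antagonist activity uses fluorescent calcium dye in inducible HEK293 T-REx D2 cells: 10 s baseline, compound addition with 180 s read, EC80 dopamine addition with a further 180 s read.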
D2 ag-2: human D2 receptor agonism in beta-arrestin assay. P14416. DiscoveRx PathHunter D2 beta-arrestin, luminescence, 90 min; 100% = 57 uM dopamine signal. activation, % (test concentration not listed). 360,000 tested, 0.084% active; in the data active = activation above about 40%; inconclusive = between about 15% and that limit
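Agonist mode: compounds alone added to overnight-plated D2 PathHunter cells for 90 min at 37 C, with 57 uM final dopamine (EC100) defining full response. Beta-arrestin recruitment detected by chemiluminescent reagent, read after 1 h at ambient temperature.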
D2 PAM-1: human D2 receptor positive allosteric modulation | P14416 | DiscoveRx D2 beta-arrestin cells, luminescence, 90 min; 100% = 57 uM dopamine signal | potentiation, % (no concentration beside the values) | 360,000 tested, 0.23% active | AID 624464; in the data active = potentiation above about 50%; inconclusive = mostly about 30% to 49%
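PathHunter D2 cells, attached overnight at 37 deg C, received compound in DMSO plus dopamine at EC20 (50 nM final) for 90 min at 37 deg C. Beta-arrestin recruitment was read as luminescence after 1 h with detection reagent at ambient temperature.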
D2 PAM-2: positive allosteric modulators of human D2 dopamine receptor; 340,000 tested, 0.34% active; potentiation, % at 10 µM; P14416; HEK293 T-REx D2, calcium flux, EC20 dopamine potentiation; AID 485347;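 active = potentiation over 3 SD above the plate norm, cut at about 30% in these data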
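Tetracycline-induced HEK293 T-REx cells force-coupled to calcium signalling expressed D2; compounds were pin-added after a 10 s baseline, read kinetically 180 s, then an EC20 dopamine challenge followed with a further 180 s calcium read.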
Hits are given with their value; . = inactive; ? = inconclusive; / = not tested or not shown. Sampled rows, rich in hits. Any-hit rate of the full collection: about 2.4%.

SMILES	D2 ag-1	D2 antag	D2 ag-2	D2 PAM-1	D2 PAM-2
C/C(CCc1ccccc1)=N\NC(=S)NCCc1ccccc1	.	.	.	.	31
CCc1cccc(C)c1Nc1c(-c2ccc(SC)cc2)nc2sccn12	.	/	/	/	.
O=C(CCCN1CCN(c2ccccc2)CC1)c1ccc(F)cc1	/	/	.	.	/
COc1ccc(CN2CCC(C(=O)c3ccc(Cl)cc3)CC2)cc1	.	35.3	.	.	.
Cc1cccc(NC(=O)[C@@H]2CCCN2C2=NS(=O)(=O)c3ccccc32)c1C	.	.	.	.	.
O=C1/C(=C/c2cccc3ccccc23)CCCc2ccccc21	.	.	.	.	59.4
Cc1cccc([N+](=O)[O-])c1NC(=O)COC(=O)c1nc2nccc(C)n2n1	.	52	.	.	.
CC(C)C1Oc2ccccc2N(CC(=O)N2CCOCC2)C1=O (stereo not given)	.	38	.	.	.
Cc1cccc(C)c1OCC(=O)NNC(=O)CCNC(=O)c1ccc(Br)cc1	.	.	.	63.9	.
CC12CN3CC(C)(CN(C1)C3c1ccc([N+](=O)[O-])o1)C2 (stereo not given)	.	32.1	.	.	.
CC1Cc2cc(S(=O)(=O)NCCc3ccccc3)ccc2N1C(=O)C1CCC1 (stereo not given)	.	/	/	/	.
COc1cc(/C=C2\SC(=S)N(CCCCC(=O)O)C2=O)ccc1OS(=O)(=O)c1ccc(C)cc1	.	32	.	?	.
C=CCOC(=O)c1cc(-c2ccc(/C=C3\C(=O)NC(=O)C(C#N)=C3C)o2)ccc1Cl	.	.	.	.	.
Oc1cc2c(cc1CN1CCN(c3cccc(C(F)(F)F)c3)CC1)CCC2	.	56.4	.	.	.
O=C(NCCc1ccccc1)c1cc(Sc2ccc(F)cc2F)nc2ccccc12	.	/	/	/	.
CCSc1nnc2ccc(-c3ccco3)nn12	.	.	.	.	37
CN(C)Cc1ccccc1CNC(=O)c1cccc(S(=O)(=O)Nc2ccc3c(c2)OCO3)c1	/	/	.	.	/
O=C(NCc1ccccc1)c1onc(CSc2ccccc2)c1C(=O)NCC1CC1	.	38.8	.	.	.
COc1ccc(-c2nnc(SCC(=O)NCc3ccccc3)nc2-c2ccc(OC)c(OC)c2)cc1OC	.	/	/	/	.
Cc1ccccc1/C=C/c1nc2ccccc2c(=O)[nH]1	.	.	.	.	.
Cc1cc(-c2cc(C(=O)Nc3ccccc3)on2)nc(NCC2CC2)n1	/	/	.	.	/
CCOCc1cc(CN2CCN(c3ccccc3OC)CC2)c(O)c2ncccc12	.	/	/	/	.
COc1ccccc1-c1cc(C(=O)NC(C)c2ccccc2)no1 (stereo not given)	.	61	.	.	.
Cc1ccc(CSc2nnc(CS(=O)Cc3ccc(Cl)cc3Cl)n2C)cc1 (stereo not given)	.	.	.	.	.
CCOC(=O)c1ccc2[nH]c3c(c2c1)CN(C)CC3	.	.	.	.	.
SMILES	D2 ag-1	D2 antag	D2 ag-2	D2 PAM-1	D2 PAM-2
Cc1c(Cl)cccc1NC(=O)CCN1CCCCCC1	.	.	.	.	.
O=C(Oc1ccccc1F)c1nc(SCc2ccc(F)cc2)ncc1Cl	.	/	/	/	.
CC(=O)CC(c1ccccc1)S(=O)(=O)c1ccc([N+](=O)[O-])cc1 (stereo not given)	.	70	.	.	.
COc1ccc(CCNC(=O)c2cccc(S(=O)(=O)N3CCCC3)c2)cc1OC	.	.	.	.	.
Cc1ccc(C2(C(F)(F)F)NC(=O)N3C(=C2C#N)Nc2ccccc23)cc1 (stereo not given)	.	.	.	.	.
CCOC(=O)N1CCN(S(=O)(=O)c2c(C)cc(C)cc2C)CC1	.	54	.	.	.
O=C(c1ccc2c(=O)n(CCc3ccccc3)c(=O)[nH]c2c1)N1CCN(c2ccccc2)CC1	.	.	.	.	30
O=C(Nc1cccc(S(=O)(=O)N2CCCCC2)c1)c1ccc(OCC2CCCO2)cc1 (stereo not given)	.	.	.	.	.
O=[N+]([O-])c1ccccc1/C=C/CN1CCN(Cc2ccc3c(c2)OCO3)CC1	.	31.5	.	.	.
COc1ccc2nc3cc(Cl)ccc3c(Nc3cc(C(C)C)c(O)cc3C)c2c1	.	31.3	.	.	.
Cc1nc2ccn(Cc3cccnc3)c(=O)c2cc1C(=O)NCc1ccccc1	.	/	/	/	.
CCc1ccccc1N1C(=O)N(Cc2cccc(Cl)c2)c2ccccc2S1(=O)=O	.	/	/	/	.
O=C1C(Cl)=C(NCCCN2CCOCC2)C(=O)c2ccccc21	/	/	.	.	/
O=[N+]([O-])c1ccc(/C=N/n2cnc3ccccc32)s1	.	.	?	64	.
O=C(NNC1CC(=O)N(c2ccc(Cl)cc2)C1=O)c1ccco1 (stereo not given)	.	.	.	.	.
CCN(CC)S(=O)(=O)c1cc(NC(=O)C(C)N2CCN(Cc3ccc4c(c3)OCO4)CC2)ccc1C (stereo not given)	.	84.3	.	.	.
COc1ccccc1N1CCN(C(=S)Nc2ccccc2)CC1	.	47	.	.	.
Cc1ccn2c(NC3CCCC3)c(-c3ccncc3)nc2c1	.	.	.	.	30.0
Cc1ccc(NC(=S)N(CCN(C)C)C(C)c2cccnc2)c(C)c1 (stereo not given)	.	.	.	.	32
COc1ccc(Cc2nc(-c3ccncc3)no2)cc1	.	.	.	51.1	.
O=C(N/N=C/c1cccc(Br)c1)C1CC(=O)N(c2ccccc2)C1 (stereo not given)	.	35	.	.	.
O=C(COC(=O)C1CCN(c2ccc(C(F)(F)F)cn2)CC1)Nc1ccc(Cl)cn1	.	.	.	.	.
CCOc1cc(/C=N/NC(N)=O)cc(Br)c1OCC(=O)Nc1ccccc1C	.	.	.	53	.
CCC(=O)c1ccccc1OCCN1CCN(CC)CC1	.	38	.	.	.
COc1ccc(NC(=O)CN(C)CC(=O)Nc2sc3c(c2C#N)CCC3)cc1	.	32	.	.	.
SMILES	D2 ag-1	D2 antag	D2 ag-2	D2 PAM-1	D2 PAM-2
O=C(CSc1ccc(-c2ccc(F)cc2)nn1)NCCc1ccccc1	.	.	.	.	.
Cc1nnc(NC(=O)C2CCN(S(=O)(=O)c3cc([N+](=O)[O-])ccc3Cl)CC2)o1	.	.	?	.	.
Cc1cccc(Cn2c(=O)n(CCCC(=O)NCc3ccccc3Cl)c(=O)c3ccccc32)c1	.	/	/	/	.
COCCn1c(=O)[nH]c2cc(C(=O)NCCCN3CCN(c4ccc(F)cc4)CC3)ccc2c1=O	35	58	.	.	.
Cc1nc(-c2ccc(C)c(S(=O)(=O)N3CCC(C(=O)NCc4ccc(Cl)cc4)CC3)c2)no1	.	/	/	/	.
Cc1cc(SCC(=O)N(C)c2c(N)n(Cc3ccccc3)c(=O)[nH]c2=O)nc2ccccc12	.	38	.	.	.
